From the supplement of paper PMC9023506
Counter-ions that a name gives are not always drawn.

test system: Danio rerio larvae (5 dpf); assay: startle response to 20-s acoustic pulses, difference vs DMSO (percentage points (treated minus DMSO)); higher = more of the behaviour than the DMSO vehicle control; settings: 10 µM; exposure time: 3 h pre-incubation + 3 h imaging
Procedure, shortened: (§1)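 Library drugs were diluted 1000× from DMSO stocks into egg water to reach 10 µM and applied to 5-dpf wild-type zebrafish larvae in 96-well ProxiPlates, 48 larvae per drug. The larvae stayed exposed for 3 h before imaging and for the 3 h of imaging at 28.5 °C. Behaviour scores, given in percentage points, are the treated mean minus the vehicle mean for movement and upper-half location.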

Structure (SMILES)	startle response to 20-s acoustic pulses
O=C1CCc2ccc(OCCCCN3CCN(c4cccc(Cl)c4Cl)CC3)cc2N1 [Aripiprazole]	-4.17
CCCCC(=O)N(Cc1ccc(-c2ccccc2-c2nnn[nH]2)cc1)[C@H](C(=O)O)C(C)C [Valsartan]	-0.147
OC(CNCC(O)C1CCc2cc(F)ccc2O1)C1CCc2cc(F)ccc2O1 (stereo not drawn) [Nebivolol hydrochloride]	-6.21
COc1ccc([C@@H]2Sc3ccccc3N(CCN(C)C)C(=O)[C@@H]2OC(C)=O)cc1 [Diltiazem hydrochloride]	0.061
CC1CNc2c(cccc2S(=O)(=O)N[C@@H](CCCNC(=N)N)C(=O)N2CC[C@@H](C)C[C@@H]2C(=O)O)C1 (stereo partly drawn) [Argatroban]	2.94
CCN(CC)CCNC(=O)c1c(C)[nH]c(/C=C2\C(=O)Nc3ccc(F)cc32)c1C [Sunitinib malate]	-2.32
Cc1ccc(-c2cc(C(F)(F)F)nn2-c2ccc(S(N)(=O)=O)cc2)cc1 [Celecoxib]	-6.81
CCCCc1nc(Cl)c(CO)n1Cc1ccc(-c2ccccc2-c2nnn[nH]2)cc1 [Losartan potassium]	-0.252
CN(C)C(=N)NC(=N)N [Metformin hydrochloride]	-1.12
CN1CCN2c3ncccc3Cc3ccccc3C2C1 (stereo not drawn) [Mirtazapine]	-5.94
COCCCOc1cc(C[C@@H](C[C@H](N)[C@@H](O)C[C@H](C(=O)NCC(C)(C)C(N)=O)C(C)C)C(C)C)ccc1OC [Aliskiren hemifumarate]	-0.0432
Cn1nnc2c(C(N)=O)ncn2c1=O [Temozolomide]	2.71
Nc1nc2c(ncn2COCCO)c(=O)[nH]1 [Acyclovir]	0.665
CC(C)(C#N)c1cc(Cn2cncn2)cc(C(C)(C)C#N)c1 [Anastrozole]	-0.38

test system: Danio rerio larvae (5 dpf); assay: optomotor response to fast red moving lines, difference vs DMSO (percentage points (treated minus DMSO)); higher = more of the behaviour than the DMSO vehicle control; settings: 10 µM; exposure time: 3 h pre-incubation + 3 h imaging
Procedure, shortened: as §1

Structure (SMILES)	optomotor response
CCOc1nc2cccc(C(=O)O)c2n1Cc1ccc(-c2ccccc2-c2nnn[nH]2)cc1 [Candesartan]	1.2
Nc1nc(F)nc2c1ncn2[C@@H]1O[C@H](CO)[C@@H](O)[C@@H]1O [Fludarabine]	-4.77
CCCc1nn(C)c2c(=O)[nH]c(-c3cc(S(=O)(=O)N4CCN(C)CC4)ccc3OCC)nc12 [Sildenafil citrate]	-12.3
Cc1ccc(NC(=O)c2ccc(CN3CCN(C)CC3)cc2)cc1Nc1nccc(-c2cccnc2)n1 [Imatinib mesylate]	1.11
Cc1ccc(-c2cc(C(F)(F)F)nn2-c2ccc(S(N)(=O)=O)cc2)cc1 [Celecoxib]	-11.4
CCCCc1nc(Cl)c(CO)n1Cc1ccc(-c2ccccc2-c2nnn[nH]2)cc1 [Losartan potassium]	-3.43
CCOC(=O)[C@H](CCc1ccccc1)N[C@@H](C)C(=O)N1[C@H](C(=O)O)C[C@@H]2CCC[C@@H]21 [Ramipril]	-1.3
NS(=O)(=O)c1cc(C(=O)O)c(NCc2ccco2)cc1Cl [Furosemide]	0.619
Nc1nc(NC2CC2)c2ncn([C@H]3C=C[C@@H](CO)C3)c2n1 [Abacavir hemisulfate]	-1.18
